Test results as given in PubChem BioAssay AID1159580 (chemical genetic matrix, 2015).
Several values for one entry are separate records, joined by “and”; a condition that tells them apart may be missing. Equal values may be shown once. In all, about 5,500 compounds went through this assay and about 2,000 (36%) were called active. Not shown: some 18% with an inconclusive outcome. Cut-off read from the data, not from the text of the source: active = normalized growth mostly below about 0.91 (no sharp cut-off); inconclusive = no clear call, values can overlap the other calls; inactive = mostly above about 0.92. The list shows a part of the results.

Assay: chemical genetic growth profiling, strain panel (AID 1159580);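 note: tested at 20 µM; growth read once vehicle control cultures reached saturation at 30 °C; 1 = growth at the plate median or of vehicle wells; lower values mean less growth of the strain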
Conditions: S. cerevisiae deletion strains, growth OD

Measured: normalized growth

O=C(CCc1ccc(O)cc1)c1c(O)cc(O)cc1O
inactive: locus YAL013W, strain DEP1, stronger effect = lower value 1.01 | locus YAL021C, strain ccr4, stronger effect = lower value 0.998 | locus YAL026C, strain drs2, stronger effect = lower value 1 | locus YAL030W, strain snc1, stronger effect = lower value 1.01 | locus YAL040C, strain CLN3, stronger effect = lower value 1.05 | locus YBL061C, strain skt5, stronger effect = lower value 1.02 | locus YBR009C, strain hhf1, stronger effect = lower value 0.992 | locus YBR021W, strain FUR4, stronger effect = lower value 1.03 | locus YBR023C, strain chs3, stronger effect = lower value 0.999 | locus YBR171W, strain sec66, stronger effect = lower value 1.02 | locus YBR229C, strain ROT2, stronger effect = lower value 0.991 | locus YBR231C, strain swc5, stronger effect = lower value 1.01 | locus YBR279W, strain paf1, stronger effect = lower value 1.01 | locus YCL011C, strain gbp2, stronger effect = lower value 1.02 | locus YCL016C, strain dcc1, stronger effect = lower value 1.01 | locus YCL029C, strain bik1, stronger effect = lower value 1 | locus YCL061C, strain MRC1 (second series), stronger effect = lower value 1.01 | locus YCL061C, strain MRC1, stronger effect = lower value 0.99 | locus YCL069W, strain vba3, stronger effect = lower value 1.02 | locus YCR088W, strain abp1, stronger effect = lower value 1.02 | locus YDL005C, strain med2, stronger effect = lower value 1.02 | locus YDL035C, strain GPR1, stronger effect = lower value 1.01 | locus YDL040C, strain nat1, stronger effect = lower value 0.997 | locus YDL074C, strain BRE1, stronger effect = lower value 0.987 | locus YDL101C, strain DUN1, stronger effect = lower value 1.01 | locus YDL134C, strain PPH21, stronger effect = lower value 1.01 | locus YDL185W, strain tfp1, stronger effect = lower value 1.01 | locus YDL192W, strain arf1, stronger effect = lower value 1.01 | locus YDR001C, strain nth1, stronger effect = lower value 1.02 | locus YDR069C, strain doa4, stronger effect = lower value 0.978 | locus YDR101C, strain arx1, stronger effect = lower value 1.02 | locus YDR137W, strain rgp1, stronger effect = lower value 1.11 | locus YDR150W, strain NUM1, stronger effect = lower value 1 and 0.988 | locus YDR159W, strain sac3, stronger effect = lower value 1.04 | locus YDR162C, strain NBP2, stronger effect = lower value 0.989 | locus YDR195W, strain ref2 1 | locus YDR297W, strain sur2, stronger effect = lower value 1 | locus YDR318W, strain mcm21, stronger effect = lower value 1.04 | locus YDR334W, strain swr1, stronger effect = lower value 1 | locus YDR335W, strain msn5, stronger effect = lower value 1.01 | locus YDR363W, strain ESC2, stronger effect = lower value 0.977 | locus YDR388W, stronger effect = lower value 1.01 | locus YDR392W, strain spt3, stronger effect = lower value 1 | locus YDR502C, strain sam2, stronger effect = lower value 0.994 | locus YEL003W, strain gim4, stronger effect = lower value 1.01 | locus YEL037C, strain rad23, stronger effect = lower value 1 | locus YEL061C, strain CIN8 (second series), stronger effect = lower value 1.02 | locus YEL061C, strain CIN8, stronger effect = lower value 0.997 | locus YER002W, strain NOP16, stronger effect = lower value 1.02 | locus YER015W, strain faa2, stronger effect = lower value 1 | locus YER016W, strain bim1, stronger effect = lower value 1.01 | locus YER110C, stronger effect = lower value 1.01 | locus YER111C, strain swi4, stronger effect = lower value 1.01 | locus YER155C, strain BEM2 (second series), stronger effect = lower value 1 | locus YER155C, strain BEM2, stronger effect = lower value 1.01 | locus YER167W, strain BCK2, stronger effect = lower value 1.02 | locus YFR010W, strain ubp6, stronger effect = lower value 0.992 | locus YGL078C, strain dbp3, stronger effect = lower value 1.01 | locus YGL086W, strain mad1, stronger effect = lower value 1.01 | locus YGL167C, strain pmr1, stronger effect = lower value 1.01 | locus YGL173C, strain kem1, stronger effect = lower value 1.02 | locus YGL227W, strain vid30, stronger effect = lower value 1.02 | locus YGL240W, strain doc1, stronger effect = lower value 1.01 | locus YGL248W, strain PDE1, stronger effect = lower value 1 | locus YGL253W, strain hxk2, stronger effect = lower value 1.02 | locus YGR078C, strain PAC10, stronger effect = lower value 0.987 and 1.01 | locus YGR135W, strain pre9, stronger effect = lower value 0.998 | locus YGR229C, strain SMI1, stronger effect = lower value 0.979 | locus YHR013C, strain ard1, stronger effect = lower value 0.99 | locus YHR027C, strain rpn1, stronger effect = lower value 1.01 | locus YHR030C, strain SLT2, stronger effect = lower value 1 and 0.997 | locus YHR079C, strain IRE1 (second series), stronger effect = lower value 1 | locus YHR079C, strain IRE1, stronger effect = lower value 0.983 | locus YHR094C, strain hxt1, stronger effect = lower value 0.999 | locus YHR129C, strain ARP1, stronger effect = lower value 0.998 | locus YHR142W, strain chs7, stronger effect = lower value 1.01 | locus YHR200W, strain rpn10, stronger effect = lower value 1.02 | locus YIL066C, strain RNR3, stronger effect = lower value 1.01 | locus YIL073C, strain SPO22, stronger effect = lower value 1.1 | locus YIL125W, strain kgd1, stronger effect = lower value 1.03 | locus YIR030C, strain dcg1, stronger effect = lower value 1.01 | locus YJL092W, strain hpr5, stronger effect = lower value 1.01 | locus YJL095W, strain BCK1 (second series), stronger effect = lower value 1.01 | locus YJL095W, strain BCK1, stronger effect = lower value 0.994 and 0.99 | locus YJL115W, strain asf1, stronger effect = lower value 1.02 | locus YJL129C, strain trk1, stronger effect = lower value 1.05 | locus YJL134W, strain LCB3, stronger effect = lower value 1.01 | locus YJL154C, strain vps35, stronger effect = lower value 1.02 | locus YJL164C, strain tpk1, stronger effect = lower value 0.984 | locus YJL166W, strain qcr8, stronger effect = lower value 1.01 | locus YJL168C, strain set2, stronger effect = lower value 0.995 | locus YJL187C, strain SWE1 (second series), stronger effect = lower value 0.995 | locus YJL187C, strain SWE1, stronger effect = lower value 1.02 | locus YJR043C, strain POL32, stronger effect = lower value 0.997 | locus YJR066W, strain TOR1, stronger effect = lower value 0.948
